Results as given in PubChem BioAssay AID1508601 (ICCB-Longwood Screening Facility, Harvard Medical School, 2020).
Where “and” joins values, the source holds several entries; their conditions need not be identical. Equal entries are not always repeated. Among all 5,700 compounds or so, about 85 (1%) were called active. Cut-off read from the data, not from the text of the source: active = p53-positive nuclei above about 36% (passing the limit was not always enough); inactive = the rest. Shown is part of a subset that was picked to be rich in actives. Peptide text beside a SMILES is read from it. * marks the point of attachment. Cbz = O=C(OCc1ccccc1)*

Legend:
[1] = nuclear p53 accumulation, HPV+ cells – imaging, p53-positive nuclei imaging, 24 h, 48 h (AID 1508601); conditions: 24/48 h
[2] = target: Cellular tumor antigen p53 (Homo sapiens) (UniProt P04637); test: as above; conditions: 24/48 h, stronger effect = higher value
Cellular tumor antigen p53 (Homo sapiens), sequence (P04637 whole entry, looked up): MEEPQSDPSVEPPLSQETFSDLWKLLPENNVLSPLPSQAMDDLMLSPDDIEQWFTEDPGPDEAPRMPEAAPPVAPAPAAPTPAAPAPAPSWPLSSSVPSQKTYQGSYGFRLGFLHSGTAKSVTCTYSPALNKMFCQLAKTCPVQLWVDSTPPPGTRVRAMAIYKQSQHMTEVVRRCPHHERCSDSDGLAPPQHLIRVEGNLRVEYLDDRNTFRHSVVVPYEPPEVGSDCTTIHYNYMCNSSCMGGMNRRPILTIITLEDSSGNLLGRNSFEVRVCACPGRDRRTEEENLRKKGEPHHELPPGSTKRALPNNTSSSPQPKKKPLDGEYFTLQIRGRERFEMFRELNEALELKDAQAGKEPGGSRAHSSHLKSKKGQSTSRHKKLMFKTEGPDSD

[3] = measured here: cell number at 24 h, Library stock concentration: 46 uM
[4] = measured here: cell number at 24 h, Library stock concentration: 278 uM
[5] = measured here: cell number at 24 h, Library stock concentration: 1.67 mM
[6] = measured here: cell number at 24 h, Library stock concentration: 3.33 mM
[7] = measured here: cell number at 24 h, Library stock concentration: 10 mM
[8] = measured here: cell number at 48 h, Library stock concentration: 46 uM
[9] = measured here: cell number at 48 h, Library stock concentration: 278 uM
[10] = measured here: cell number at 48 h, Library stock concentration: 1.67 mM
[11] = measured here: cell number at 48 h, Library stock concentration: 3.33 mM
[12] = measured here: cell number at 48 h, Library stock concentration: 10 mM
[13] = Library stock concentration: 46 uM
[14] = Library stock concentration: 278 uM
[15] = Library stock concentration: 1.67 mM
[16] = Library stock concentration: 3.33 mM
[17] = Library stock concentration: 10 mM
[18] = measured here: p53 positive nuclei at 24 h, Library stock concentration: 46 uM
[19] = measured here: p53 positive nuclei at 24 h, Library stock concentration: 278 uM
[20] = measured here: p53 positive nuclei at 24 h, Library stock concentration: 1.67 mM
[21] = measured here: p53 positive nuclei at 24 h, Library stock concentration: 3.33 mM
[22] = measured here: p53 positive nuclei at 24 h, Library stock concentration: 10 mM
[23] = measured here: cell number at 24 h, Library stock concentration: 80 uM
[24] = measured here: cell number at 24 h, Library stock concentration: 400 uM
[25] = measured here: cell number at 24 h, Library stock concentration: 2 mM
[26] = measured here: cell number at 48 h, Library stock concentration: 80 uM
[27] = measured here: cell number at 48 h, Library stock concentration: 400 uM
[28] = measured here: cell number at 48 h, Library stock concentration: 2 mM
[29] = Library stock concentration: 80 uM
[30] = Library stock concentration: 400 uM
[31] = Library stock concentration: 2 mM
[32] = measured here: p53 positive nuclei at 24 h, Library stock concentration: 80 uM
[33] = measured here: p53 positive nuclei at 24 h, Library stock concentration: 400 uM
[34] = measured here: p53 positive nuclei at 24 h, Library stock concentration: 2 mM

Compound: CC(C)CC(C=O)NC(=O)C(CC(C)C)NC(=O)C(CC(C)C)NC(=O)OCc1ccccc1 (stereo not drawn) (Cbz-Leu-Leu-Leu-aldehyde; configuration not given here)
- nuclei count, normalised [1, 3]: 112%
- nuclei count, normalised [1, 4]: 112%
- nuclei count, normalised [1, 5]: 62%
- nuclei count, normalised [1, 6]: 46.1%
- nuclei count, normalised [1, 7]: 59.9%
- nuclei count, normalised [1, 8]: 111%
- nuclei count, normalised [1, 9]: 104%
- nuclei count, normalised [1, 10]: 46.9%
- nuclei count, normalised [1, 11]: 38.7%
- nuclei count, normalised [1, 12]: 46.7%
- p53-positive nuclei, normalised [2, 13]: -0.152% (inactive)
- p53-positive nuclei, normalised [2, 14]: 0.0393% (inactive)
- p53-positive nuclei, normalised [2, 15]: 92% (active)
- p53-positive nuclei, normalised [2, 16]: 92% (active)
- p53-positive nuclei, normalised [2, 17]: 106% (active)
- p53-positive nuclei, normalised [2, 18]: 0.0832%
- p53-positive nuclei, normalised [2, 19]: -0.0262%
- p53-positive nuclei, normalised [2, 20]: 44.6%
- p53-positive nuclei, normalised [2, 21]: 87.5%
- p53-positive nuclei, normalised [2, 22]: 135%

Compound: CC(NC(=O)C(Cc1ccccc1)NC(=O)OCc1ccccc1)C(=O)CF (configuration not stated)
- nuclei count, normalised [1, 6]: 108%
- nuclei count, normalised [1, 11]: 101%
- p53-positive nuclei, normalised [2, 16]: -0.054% (inactive)
- p53-positive nuclei, normalised [2, 21]: -0.116%

Compound: C=CC(=O)N1CCc2ccc(-n3c(=O)ccc4cnc5ccc(-c6cnn(C)c6)cc5c43)cc21
- nuclei count, normalised [1, 23]: 107%
- nuclei count, normalised [1, 24]: 102%
- nuclei count, normalised [1, 25]: 74.7%
- nuclei count, normalised [1, 7]: 48.5%
- nuclei count, normalised [1, 26]: 108%
- nuclei count, normalised [1, 27]: 102%
- nuclei count, normalised [1, 28]: 84.2%
- nuclei count, normalised [1, 12]: 37.4%
- p53-positive nuclei, normalised [2, 29]: -0.0335% (inactive)
- p53-positive nuclei, normalised [2, 30]: -0.203% (inactive)
- p53-positive nuclei, normalised [2, 31]: -0.00288% (inactive)
- p53-positive nuclei, normalised [2, 17]: 0.846% (inactive)
- p53-positive nuclei, normalised [2, 32]: -0.0563%
- p53-positive nuclei, normalised [2, 33]: -0.129%
- p53-positive nuclei, normalised [2, 34]: -0.129%
- p53-positive nuclei, normalised [2, 22]: 0.0284%

Compound: CS(=O)(=O)c1ccc(C(CC2CCCC2)C(=O)Nc2nccs2)cc1 (configuration not stated)
- nuclei count, normalised [1, 23]: 117%
- nuclei count, normalised [1, 24]: 108%
- nuclei count, normalised [1, 25]: 110%
- nuclei count, normalised [1, 7]: 109%
- nuclei count, normalised [1, 26]: 110%
- nuclei count, normalised [1, 27]: 104%
- nuclei count, normalised [1, 28]: 100%
- nuclei count, normalised [1, 12]: 106%
- p53-positive nuclei, normalised [2, 29]: 0.258% (inactive)
- p53-positive nuclei, normalised [2, 30]: 0.124% (inactive)
- p53-positive nuclei, normalised [2, 31]: 0.01% (inactive)
- p53-positive nuclei, normalised [2, 17]: -0.00666% (inactive)
- p53-positive nuclei, normalised [2, 32]: -0.031%
- p53-positive nuclei, normalised [2, 33]: -0.122%
- p53-positive nuclei, normalised [2, 34]: 0.0254%
- p53-positive nuclei, normalised [2, 22]: -0.0737%

Compound: O=C(NN=Cc1ccc(O)c(O)c1)c1cc2ccccc2cc1O
- nuclei count, normalised [1, 6]: 108%
- nuclei count, normalised [1, 11]: 99.5%
- p53-positive nuclei, normalised [2, 16]: 0.0529% (inactive)
- p53-positive nuclei, normalised [2, 21]: -0.25%

Compound: CCOC(=O)NC1CCC2C(C1)CC1C(=O)OC(C)C1C2C=Cc1ccc(-c2cccc(F)c2)cn1 (configuration not stated)
- nuclei count, normalised [1, 3]: 115%
- nuclei count, normalised [1, 4]: 108%
- nuclei count, normalised [1, 5]: 101%
- nuclei count, normalised [1, 7]: 105%
- nuclei count, normalised [1, 8]: 117%
- nuclei count, normalised [1, 9]: 109%
- nuclei count, normalised [1, 10]: 107%
- nuclei count, normalised [1, 12]: 107%
- p53-positive nuclei, normalised [2, 13]: -0.0807% (inactive)
- p53-positive nuclei, normalised [2, 14]: -0.17% (inactive)
- p53-positive nuclei, normalised [2, 15]: 0.0724% (inactive)
- p53-positive nuclei, normalised [2, 17]: -0.166% (inactive)
- p53-positive nuclei, normalised [2, 18]: -0.0891%
- p53-positive nuclei, normalised [2, 19]: -0.151%
- p53-positive nuclei, normalised [2, 20]: -0.079%
- p53-positive nuclei, normalised [2, 22]: 0.188%

Compound: Nc1ccccc1NC(=O)c1ccc(CNC(=O)OCc2cccnc2)cc1
- nuclei count, normalised [1, 3]: 96%
- nuclei count, normalised [1, 23]: 114%
- nuclei count, normalised [1, 4]: 104%
- nuclei count, normalised [1, 24]: 118%
- nuclei count, normalised [1, 5]: 107%
- nuclei count, normalised [1, 25]: 124%
- nuclei count, normalised [1, 6]: 104%
- nuclei count, normalised [1, 7]: 90.8% and 96%
- nuclei count, normalised ([1]; measured here: cell number at 24 h, concentration not given here): 107%
- nuclei count, normalised [1, 8]: 96.3%
- nuclei count, normalised [1, 26]: 103%
- nuclei count, normalised [1, 9]: 103%
- nuclei count, normalised [1, 27]: 100%
- nuclei count, normalised [1, 10]: 95.3%
- nuclei count, normalised [1, 28]: 101%
- nuclei count, normalised [1, 11]: 88.9%
- nuclei count, normalised [1, 12]: 58% and 57.5%
- nuclei count, normalised ([1]; measured here: cell number at 48 h, concentration not given here): 103%
- p53-positive nuclei, normalised [2, 13]: -0.0533% (inactive)
- p53-positive nuclei, normalised [2, 29]: -0.489% (inactive)
- p53-positive nuclei, normalised [2, 14]: -0.145% (inactive)
- p53-positive nuclei, normalised [2, 30]: -0.1% (inactive)
- p53-positive nuclei, normalised [2, 15]: 3.54% (inactive)
- p53-positive nuclei, normalised [2, 31]: 0.00969% (inactive)
- p53-positive nuclei, normalised [2, 16]: 0.482% (inactive)
- p53-positive nuclei, normalised [2, 17]: 17.1% (inactive) and 14.2% (inactive)
- p53-positive nuclei, normalised ([2]; concentration not given here): 0.78% (inactive)
- p53-positive nuclei, normalised [2, 18]: 0.084%
- p53-positive nuclei, normalised [2, 32]: -0.0702%
- p53-positive nuclei, normalised [2, 19]: -0.207%
- p53-positive nuclei, normalised [2, 33]: 0.0634%
- p53-positive nuclei, normalised [2, 20]: 5.23%
- p53-positive nuclei, normalised [2, 34]: 0.00201%
- p53-positive nuclei, normalised [2, 21]: 0.899%
- p53-positive nuclei, normalised [2, 22]: 34.2% and 14.9%
- p53-positive nuclei, normalised ([2]; measured here: p53 positive nuclei at 24 h, concentration not given here): 0.224%

Compound: Nc1ccccc1NC(=O)c1ccc(CNc2nccc(-c3cccnc3)n2)cc1
- nuclei count, normalised [1, 23]: 128%
- nuclei count, normalised [1, 24]: 124%
- nuclei count, normalised [1, 25]: 125%
- nuclei count, normalised [1, 6]: 42.1%
- nuclei count, normalised [1, 7]: 49.9%
- nuclei count, normalised [1, 26]: 109%
- nuclei count, normalised [1, 27]: 107%
- nuclei count, normalised [1, 28]: 98.1%
- nuclei count, normalised [1, 11]: 30.1%
- nuclei count, normalised [1, 12]: 29.3%
- p53-positive nuclei, normalised [2, 29]: 8% (inactive)
- p53-positive nuclei, normalised [2, 30]: 0.396% (inactive)
- p53-positive nuclei, normalised [2, 31]: 1.82% (inactive)
- p53-positive nuclei, normalised [2, 16]: 23.5% (inactive)
- p53-positive nuclei, normalised [2, 17]: 83.5% (active)
- p53-positive nuclei, normalised [2, 32]: 4.97%
- p53-positive nuclei, normalised [2, 33]: 0.046%
- p53-positive nuclei, normalised [2, 34]: 0.551%
- p53-positive nuclei, normalised [2, 21]: 10.3%
- p53-positive nuclei, normalised [2, 22]: 87.6%

Compound: Cc1ccc(NC(=O)c2ccc(CN3CCN(C)CC3)cc2)cc1Nc1nccc(-c2cccnc2)n1
- nuclei count, normalised [1, 23]: 114%
- nuclei count, normalised [1, 24]: 85.7%
- nuclei count, normalised [1, 25]: 91%
- nuclei count, normalised [1, 6]: 99% and 103%
- nuclei count, normalised [1, 7]: 87.2%
- nuclei count, normalised [1, 26]: 112%
- nuclei count, normalised [1, 27]: 84.9%
- nuclei count, normalised [1, 28]: 92.2%
- nuclei count, normalised [1, 11]: 99.2% and 104%
- nuclei count, normalised [1, 12]: 87.9%
- p53-positive nuclei, normalised [2, 29]: 0.0518% (inactive)
- p53-positive nuclei, normalised [2, 30]: 0.00427% (inactive)
- p53-positive nuclei, normalised [2, 31]: -0.0247% (inactive)
- p53-positive nuclei, normalised [2, 16]: -0.686% (inactive) and -0.212% (inactive)
- p53-positive nuclei, normalised [2, 17]: -0.182% (inactive)
- p53-positive nuclei, normalised [2, 32]: 0.0696%
- p53-positive nuclei, normalised [2, 33]: 0.334%
- p53-positive nuclei, normalised [2, 34]: 0.0437%
- p53-positive nuclei, normalised [2, 21]: -0.375% and -0.356%
- p53-positive nuclei, normalised [2, 22]: -0.0433%
